According to PubChem BioAssay (Tox21):
Inconclusive results are not listed. The source made the active and inactive calls. Unless noted, calls follow the shape of the full dose curve.

Tests used:
[1] = qHTS assay to identify small molecule antagonists of the estrogen related receptor signaling pathway with the pleiotropic PPARgamma coactivator (PGC) from Tox21 10K library - cell viability counter screen (AID 1224840; active = well fitted cell-killing curve with a large enough effect in the repeat runs, not every such curve was filed as active; also: nearly all actives have a fitted effect of over 40% in size); conditions: PGC/ERR reporter cells viability, CellTiter-Fluor, 17.5 h; series mostly up to 92.4 µM
Procedure, shortened: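 Cell viability is measured by CellTiter-Fluor fluorescence in PGC/ERR cells that receive compounds after a 6-hour attachment period and are then incubated 17.5 hours at 37 C.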

[2] = qHTS assay to identify small molecule agonists of the hypoxia (HIF-1) signaling pathway - cell viability counter screen (AID 1224844); conditions: HRE-bla ME-180 viability, CellTiter-Glo luminescence, 17 h; series mostly up to 76.8 µM; also: nearly all actives have a fitted effect of over 50% in size
Procedure, shortened: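 Viability counter screen: HRE-bla ME-180 cells plated 5 hrs before compound addition, treated 17 hrs at 37C and 5% CO2, then CellTiter-Glo added after the FRET reporter read; luminescence after 30 min.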

[3] = qHTS assay to identify small molecule agonists of H2AX (AID 1224845; active = well fitted activation curve with a large enough effect in the signal ratio in the repeat runs, not every such curve was filed as active; the % refers to the signal ratio); conditions: CHO-K1 phospho-H2AX Ser139 HTRF, 3 h; series mostly up to 154 µM
Procedure, shortened: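 Phospho-H2AX Ser139 measured by HTRF (ex 320 nm; em 665 and 620 nm) after 24 hr antibody incubation. Compounds, 15 concentrations, 0.76% DMSO, were applied to CHO-K1 cells for 3hr at 37C before lysis.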

[4] = qHTS assay to identify small molecule agonists of the hypoxia (HIF-1) signaling pathway (AID 1224846; active = well fitted activation curve with a large enough effect in the signal ratio in the repeat runs, not every such curve was filed as active; the % refers to the signal ratio); conditions: HRE-bla ME-180 cells, beta-lactamase ratio, 17 h; series mostly up to 76.8 µM
Procedure, shortened: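 Agonist mode reporter screen. ME-180 cells stably expressing bla under HRE control received test compounds in DMSO for 17 hrs (37C, 5% CO2), and beta-lactamase activity was then detected with the CCF4-AM FRET substrate.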

[5] = qHTS assay to identify small molecule agonists of H2AX - cell viability counter screen (AID 1224847); conditions: CHO-K1 viability, CellTiter-Glo luminescence, 3 h; series mostly up to 154 µM; also: top concentration of the series differs between compounds; nearly all actives have a fitted effect of over 30% in size
Procedure, shortened: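 Read-out: CellTiter-Glo luminescence, 30 min RT. Cells: wild-type CHO-K1, 1000/well, 10% FBS, plated overnight at 37C. Treatment: 15 concentrations, 3 hr, 37C, 0.76% DMSO.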

[6] = target: Thyrotropin receptor (Homo sapiens) (UniProt P16473); assay: qHTS assay to identify small molecule agonists of the thyroid stimulating hormone receptor (TSHR) signaling pathway (AID 1224843); conditions: TSHR-HEK293 cells, cAMP HTRF, agonist mode, 30 min; series mostly up to 92.4 µM; also: nearly all actives have a fitted effect of over 45% in size
Chain of Thyrotropin receptor (Homo sapiens) (P16473 whole entry, looked up): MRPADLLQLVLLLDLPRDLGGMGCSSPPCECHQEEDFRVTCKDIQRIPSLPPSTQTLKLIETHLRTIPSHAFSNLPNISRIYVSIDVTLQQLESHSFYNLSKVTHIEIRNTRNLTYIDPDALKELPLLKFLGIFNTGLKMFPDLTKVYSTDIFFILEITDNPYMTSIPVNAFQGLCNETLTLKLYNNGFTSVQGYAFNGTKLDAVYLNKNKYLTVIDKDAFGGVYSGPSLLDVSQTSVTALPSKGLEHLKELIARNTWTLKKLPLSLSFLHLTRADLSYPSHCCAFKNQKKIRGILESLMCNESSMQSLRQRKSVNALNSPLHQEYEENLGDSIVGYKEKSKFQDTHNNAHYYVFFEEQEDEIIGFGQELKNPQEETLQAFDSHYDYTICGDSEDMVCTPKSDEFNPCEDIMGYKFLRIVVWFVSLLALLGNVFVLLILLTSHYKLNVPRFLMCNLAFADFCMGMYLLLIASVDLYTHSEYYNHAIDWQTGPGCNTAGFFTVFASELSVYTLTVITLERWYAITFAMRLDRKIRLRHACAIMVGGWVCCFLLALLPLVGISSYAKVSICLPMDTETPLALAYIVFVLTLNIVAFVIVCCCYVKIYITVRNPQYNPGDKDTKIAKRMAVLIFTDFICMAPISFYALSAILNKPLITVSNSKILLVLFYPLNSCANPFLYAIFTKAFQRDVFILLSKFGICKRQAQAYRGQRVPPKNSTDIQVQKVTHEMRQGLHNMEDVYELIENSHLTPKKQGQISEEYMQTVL
Procedure, shortened: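 A cell-based cAMP HTRF format was run in TSHR-transfected HEK293 cells, 800 per well. Treatment: 30 min, room temperature. Detection: 1 h with labelled cAMP and anti-cAMP cryptate. Concentration-response over 15 points, three replicates.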

[7] = qHTS assay to identify small molecule antagonists of the estrogen related receptor signaling pathway with the pleiotropic PPARgamma coactivator (PGC) from Tox21 10K library (AID 1224841; call rule not given here; also: actives are mostly falling curves and most rising ones were filed inactive; nearly all actives have a fitted effect of over 50% in size); conditions: PGC/ERR reporter cell line, ONE-Glo luciferase, 18 h; series mostly up to 92.4 µM
Procedure, shortened: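 Cells stably carrying the PGC/ERR reporter, seeded at 2,000 per well, received pin-transferred compounds 6 h post-plating. Exposure lasted 18 h at 37 C. Signal: One-Glo luminescence.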

[8] = qHTS assay to identify small molecule agonists of the estrogen related receptor signaling pathway with the pleiotropic PPARgamma coactivator (PGC) from Tox21 10K library (AID 1224842; active = well fitted curve in the direction sought with a large enough effect in the repeat runs; an effect the other way counts as inactive or inconclusive; also: nearly all actives have a fitted effect of over 15% in size); conditions: PGC/ERR reporter cell line, luciferase ONE-Glo, 18 h; series mostly up to 92.4 µM
Procedure, shortened: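 Luminescence from One-Glo (30 min, room temperature) measured after PGC/ERR cells had 18 h at 37 C with pinned compound (23 nL in DMSO). Cells had been seeded at 2,000 per well and pre-incubated 6 h.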

[9] = qHTS assay to identify small molecule antagonists of the estrogen related receptor (ERR) signaling pathway from Tox21 library (AID 1224848; active = well fitted curve in the direction sought with a large enough effect in the repeat runs; an effect the other way counts as inactive or inconclusive; also: nearly all actives have a fitted effect of over 50% in size); conditions: ERR reporter cell line, luciferase antagonist mode, 18 h; series mostly up to 92.4 µM
Procedure, shortened: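 ERR cell line, 2,000 cells/well. 6 h settle, then compound (DMSO) added; 18 h at 37 C; ONE-Glo luminescence after 30 min RT.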

[10] = qHTS assay to identify small molecule agonists of the estrogen related receptor (ERR) signaling pathway from Tox21 library (AID 1224849); conditions: ERR reporter cell line, ONE-Glo luciferase, 18 h; at 92.4 µM (top of the series) unless noted; also: nearly all actives have a fitted effect of over 15% in size
Procedure, shortened: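 Quantitative HTS in agonist format: NTP ERR cell line, compounds transferred in DMSO after 6 h plating, 18 h incubation at 37 C, ONE-Glo luminescence endpoint.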
% is scaled to controls: 0 for no effect and ±100 for the full control effect.

O=S(=O)(O)CC(O)CCl (stereo not given)
inactive: outcome [1] | outcome [2] | outcome [3] | outcome [4] | outcome [5]

CN1CCN(C(=O)C2CCCCC2)CC1
inactive: outcome [1] | Potency [6] | outcome [3] | outcome [4] | outcome [5]

CCCCCCC(O)CO (stereo not given)
inactive: outcome [1] | outcome [2] | outcome [3] | outcome [4] | outcome [5]

CCCC(C)C(O)CC (stereo not given)
inactive: Potency [7] | Potency [8] | Potency [6] | outcome [2] | outcome [3] | outcome [5] | outcome [9] | activity change, positive = activation [10] -0.957%

CCCCCCCCCCCBr
inactive: outcome [1] | outcome [2] | outcome [3] | outcome [4] | outcome [5]

N#Cc1ccccc1C#N
inactive: outcome [1] | outcome [2] | outcome [3] | outcome [4] | outcome [5]

CC(=O)O[C@@H]1CC2C3CCc4cc(OC(=O)c5ccccc5)ccc4C3CCC2(C)[C@H]1OC(C)=O (stereo not given in full)
inactive: outcome [1] | Potency [6] | outcome [3] | outcome [4]

Cc1ccc(NC(N)=O)cc1
inactive: outcome [1] | Potency [6] | outcome [3] | outcome [5]

CCC(C)c1nccnc1OC (stereo not given)
inactive: Potency [7] | Potency [8] | Potency [6] | outcome [2] | outcome [3] | outcome [4] | outcome [5] | outcome [9] | activity change, positive = activation [10] 1.46%

CC(C)(C)OC=O
inactive: outcome [1] | Potency [6] | outcome [3] | outcome [4] | outcome [5]

CCOC(=O)CC
inactive: outcome [1] | outcome [2] | outcome [3] | outcome [4] | outcome [5]

COC(C)(C)CC(C)=O
inactive: outcome [1] | outcome [2] | outcome [3] | outcome [4] | outcome [5]

CCCC(=O)C(CC)Sc1ccoc1C (stereo not given)
inactive: outcome [1] | Potency [6] | outcome [3] | outcome [4]

O=P(O)(O)C(O)(Cc1cccnc1)P(=O)(O)O
inactive: outcome [1] | outcome [2] | outcome [3] | outcome [4] | outcome [5]

CCOC(=O)COc1ccc2c(C)c(CCN(CC)CC)c(=O)oc2c1Cl
inactive: outcome [1] | outcome [2] | outcome [3] | outcome [4] | outcome [5]

CC1(C)C(=O)C(C)(C)C1=O
inactive: outcome [1] | outcome [2] | outcome [3] | outcome [4] | outcome [5]

c1cc2ccc3ccc4ccc5cccc6c(c1)c2c3c4c56
inactive: viability change, negative = cytotoxic [1] -0.219% [at 3.27 µM] | activation [6] 11.3% [at 3.27 µM] | activation (H2AX phosphorylation) [3] -2.49% [at 5.45 µM] | activity change, negative = cytotoxicity [5] 0.956% [at 5.43 µM]

C/C(Cl)=C/CCl
inactive: outcome [1] | Potency [6] | outcome [3] | outcome [4] | outcome [5]

CCCCCCCCCCCCCCCC(=O)OC
inactive: viability change, negative = cytotoxic [1] 5.32% [at 19 µM] | activation [6] -0.158% [at 19 µM] | activation (H2AX phosphorylation) [3] 4.71% [at 31.6 µM] | activation [4] 0.217% [at 15.8 µM] | activity change, negative = cytotoxicity [5] -4.52% [at 31.6 µM]

O=Cc1ccccc1S(=O)(=O)O
inactive: outcome [1] | outcome [2] | outcome [3] | outcome [5]

CCOC(=O)c1ccc(N(C)C)cc1
inactive: outcome [1] | outcome [2] | outcome [3] | outcome [4] | outcome [5]

COC(=O)c1ccccc1Cl
inactive: outcome [1] | outcome [2] | outcome [3] | outcome [4] | outcome [5]

Cc1ccc2cccnc2c1
inactive: outcome [1] | outcome [3] | outcome [4] | outcome [5]

COc1cc(OC)cc(OC)c1
inactive: outcome [1] | outcome [2] | outcome [3] | outcome [4] | outcome [5]

CCO/C=C1\N=C(c2ccccc2)OC1=O
inactive: outcome [1] | Potency [6] | outcome [3] | outcome [4] | outcome [5]

CC(C)(C)NCC(O)COc1cccc2c1CCC(=O)N2 (stereo not given)
inactive: outcome [1] | Potency [6] | outcome [3] | outcome [5]

COc1cc(S(N)(=O)=O)cc(C(=O)O)c1OC
inactive: outcome [1] | Potency [6] | outcome [3] | outcome [4] | outcome [5]

COC(=O)c1c(C)cc(O)c(C)c1O
inactive: outcome [1] | outcome [2] | outcome [3] | outcome [5]

Clc1cc(Cl)c(Cl)c(Cl)c1Cl
inactive: outcome [1] | Potency [6] | outcome [3] | outcome [4] | outcome [5]

COC(=O)c1ccc(C(=O)O)cc1
inactive: outcome [1] | Potency [6] | outcome [3] | outcome [4] | outcome [5]

CC1=C(O)C(=O)CO1
inactive: outcome [1] | outcome [3] | outcome [4] | outcome [5]

Nc1ccc(C(=O)NCC(=O)O)cc1
inactive: outcome [1] | outcome [2] | outcome [3] | outcome [4] | outcome [5]

CC(C)=CCC/C(C)=C\C#N
inactive: outcome [1] | Potency [6] | outcome [3] | outcome [5]

CC(=O)OCC(=O)[C@@]1(O)CC[C@H]2[C@@H]3CCC4=CC(=O)C=C[C@]4(C)[C@H]3[C@@H](O)C[C@@]21C
inactive: outcome [1] | outcome [3] | outcome [5]

CC[N+](C)(CC)CC
inactive: outcome [1] | outcome [2] | outcome [3] | outcome [4] | outcome [5]

CCCCCCCCS(=O)(=O)O
inactive: outcome [1] | Potency [6] | outcome [3] | outcome [4] | outcome [5]
